# Results reported in PubChem BioAssay AID448 (National Center for Advancing Translational Sciences (NCATS), 2006).
# About 45 (0.07%) of roughly 65,000 compounds were called active. These entries were drawn from the full list. Unmarked numbers belong to inactive results. Calls come from the whole dose curve.
# Tested on: Schistosoma mansoni peroxiredoxin 2 (Prx2)
# Test: Schistosoma Mansoni Peroxiredoxins (Prx2)
# Conditions: S. mansoni Prx2 activity coupled to TGR/GSH (TGR is thioredoxin glutathione reductase), NADPH fluorescence loss, qHTS
# Description: NIH Molecular Libraries Screening Centers Network [MLSCN]
# NIH Chemical Genomics Center [NCGC]
# David Williams [Illinois State University]
# Schistosoma mansoni, a causative agent of schistosomiasis, resides in the bloodstream of their host up to 30 years without being eliminated by the host immune attack. One proposed survival mechanism is the production of an antioxidant "firewall" that neutralizes the oxidative assault of the host's immune attack. Schistosoma mansoni peroxiredoxins (Prx) are important parasite antioxidant proteins that play a crucial role in redox balance mechanisms. […] First, the proteins are essential for the parasite survival. […] Third, the protein(s) is amenable for study at the molecular level and can be produced in bacteria in large quantities, in soluble and active form. Inhibition of Prx activity was screened in a coupled-enzyme format with reducing equivalents being transferred from NADPH to […] intermediate via thioredoxin/glutathione reductase (TGR)-catalyzed reaction, then from thioredoxin to hydrogen peroxide via Prx-catalyzed electron transfer. A decrease in the fluorescence intensity of NADPH was used to measure the enzyme activity. Purified S. mansoni TGR and Prx were provided by Professor David L. Williams, Illinois State University.
# NCGC Assay Protocol Summary:
# 100 mM phosphate buffer, pH 7.4, 10 mM EDTA, 0.01% Tween-20.
# 100 uM NADPH/25 nM TGR/700 uM GSH/50 nM Prx2 mixture in columns 1, 2, 5-48. Titration of control potassium antimonyl tartrate (PAT, from 1 mM, then 1:5) pin-transferred to lower half of column 2. Column 1 and upper half of column 2 are neutral (100% activity).
# Three uL of reagents were dispensed to 1536-well Greiner black plates. Compounds and controls (20 nL) were transferred via Kalypsys PinTool. The plates were incubated for 15 min at room temperature, and then a 1 uL aliquot of 400 uM NADPH/700 uM GSH was added, immediately followed by a 1uL aliquot of 2.5 mM H2O2 (to start the reaction). The plate was transferred to ViewLux (Perkin-Elmer) High-throughput CCD imager where kinetic measurements (every 30 sec, for a total of 8 min) of NADPH fluorescence were taken using 365 nm excitation/450 nm emission filter set. During dispense, enzyme-containing reagent bottles were kept submerged into 4 deg C water bath to minimize degradation.
# Keywords: NIH Roadmap, MLSCN, MLI, MLSMR, David Williams, Peroxyredoxin, Schistosoma mansoni, prx2, prx, , qHTS, NCGC
# Potency is the fitted concentration of half-maximal effect.
row,Structure (SMILES),Potency [µM]
1,Oc1ccc2ccccc2c1C=NCc1c(O)ccc2ccccc12,> 57
2,CC(C)(O)[C@H]1[C@H]2OC(=O)[C@@H]1[C@]1(O)C[C@H]3O[C@]34C(=O)O[C@H]2[C@]14C,> 25.6
3,CC(C)[C@H](CO)Nc1nc(Nc2cc(N)cc(Cl)c2)c2ncn(C(C)C)c2n1,> 57
4,O=c1[nH]c(=O)n([C@H]2C[C@H](O)[C@H](CO)O2)cc1Br,> 57
5,COc1cccc(Cn2c(=O)c(CCc3ccccc3)nc3cnc(N(C)C)nc32)c1,> 11.4
6,COc1ccccc1CNc1ncncc1-c1cccnc1,> 57
7,COc1ccc(NC(=O)N2CC3(CCN(C(C)=O)CC3)C2)cc1,> 57
8,Cc1ccccc1-c1nc(N(C)Cc2ccco2)c2ccccc2n1,> 57
9,O=C(c1cc(C(F)(F)F)cc(C(F)(F)F)c1)N1CCC2(CCCN(Cc3ccncc3)C2)CC1,> 57
10,C[C@H](CCC(=O)NCC(=O)O)[C@H]1CC[C@H]2[C@H]3[C@@H](C[C@@H](O)[C@]12C)[C@]1(C)CC[C@H](O)C[C@@H]1C[C@@H]3O,> 57
11,Cc1nc2cnc(Nc3ccccc3)nc2n(C[C@H]2CCCO2)c1=O,> 57
12,CC[N+](C)(CC)CCC[n+]1c(-c2ccccc2)c2cc(N)ccc2c2ccc(N)cc21,> 57
13,NCC[Se][Se]CCN,> 57
14,CCCC[C@H]1C(=O)N(c2ccccc2)N(c2ccc(O)cc2)C1=O,> 57
15,FC(F)(F)c1ccccc1-c1cc(NCc2ccccc2)ncn1,> 57
16,O=C(Nc1cccc(F)c1)N1CC2(CCN(C(=O)c3cnccn3)CC2)C1,> 57
17,COCCn1c(=O)c(CCc2ccccc2)nc2cncnc21,> 57
18,O=C(c1cnccn1)N1CCC2(CCCN(Cc3ccccc3)C2)CC1,> 57
19,COc1ccc(-c2nc3cnc(Oc4ccccc4)nc3n(Cc3cccs3)c2=O)cc1,> 57
20,COCCn1c(=O)c(-c2cccs2)nc2cncnc21,> 57
21,Cc1noc(C)c1-c1nccc(N2CCOCC2)n1,> 57

row,Structure (SMILES),Potency [µM]
1,O=C(c1cc(C(F)(F)F)cc(C(F)(F)F)c1)N1CCC2(CCCN(c3ccccn3)C2)CC1,> 57
2,C/C=C1\C(=O)C[C@@H]2[C@@H]3CCC4=CC(=O)CC[C@@]4(C)[C@H]3CC[C@@]12C,> 57
3,CS(=O)(=O)N1CCC[C@@]2(CCN(c3ccncc3)C2)C1,> 57
4,CCS(=O)(=O)N(C)[C@@H]1c2cc(C#N)ccc2OC(C)(C)[C@H]1O,> 57
5,O=C(c1ccco1)N1CCC[C@@]2(CCN(Cc3nccs3)C2)C1,> 57
6,COC(=O)[C@@]1(Cc2ccc(F)cc2)[C@H]2c3cc(C(=O)N4CCCC4)n(C[C@H](O)CO)c3C[C@H]2CN1C(=O)c1ccccc1,> 57
7,Cc1nc2cnc(Nc3ccccc3)nc2n(Cc2ccc(F)cc2)c1=O,> 57
8,O=C(c1cccc(F)c1)N1CCC2(CC1)CCN(c1ccccc1)CC2,> 57
9,Cc1nc2cnc(Oc3cccc(Cl)c3)nc2n(C2CC2)c1=O,> 57
10,NC[C@@H]1O[C@H](O[C@@H]2[C@H](O[C@@H]3O[C@H](CO)[C@@H](COC[C@H]4O[C@@H](CN)[C@@H](O)[C@@H](O)[C@@H]4N)[C@@H]3O)[C@@H](O)[C@@H](N)C[C@H]2N)[C@@H](N)[C@H](O)[C@@H]1O,> 57
11,CC(C)(C)NCC[C@@H](O)c1cc(C(F)(F)F)nc2c(C(F)(F)F)cccc12,> 57
12,CCNCCCNCCCNCCCNCC,> 57
13,COCC(=O)N1CCC2(CCCN(c3ccccc3)C2)CC1,> 57
14,c1cncc(-c2nc(N3CCNCC3)c3ccccc3n2)c1,> 57
15,c1ccc(CCN2CCN=C2Cc2ccccc2)cc1,> 57
16,COC(=O)[C@@]1(Cc2ccccc2)[C@H]2c3cc(C(=O)N4CCCC4)n(Cc4ccc(C)o4)c3C[C@H]2CN1C(=O)c1ccccc1,> 57
17,Cc1nc2cnc(N3CCNCC3)nc2n(Cc2ccc(F)cc2)c1=O,> 57
18,COC(=O)[C@H](C)[C@H]1C[C@]1(C)[C@H](NC(=O)OCc1ccccc1)c1ccccc1,> 57
19,O=c1c(-c2ccc(F)cc2)nc2cnc(N3CCNCC3)nc2n1Cc1cccs1,> 11.4
20,CCC[C@@H]1C[C@@]1(CCC)C(NS(=O)(=O)c1cccc2cccnc12)c1ccc(Cl)cc1 (some centres not stated),> 57
21,NS(=O)(=O)c1cc(C(=O)O)c(Cl)c([N+](=O)[O-])c1Cl,> 57

row,Structure (SMILES),Potency [µM]
1,O=c1[nH]c(=O)c2nc3ccccc3nc2[nH]1,> 57
2,N#Cc1ccc(CN2CCCC3(CCN(C(=O)c4ccco4)CC3)C2)cc1,> 57
3,CC(=O)N1CCC2(CCCN(Cc3ccccc3)C2)CC1,> 57
4,CN1[C@H]2CC(OC(=O)[C@@H](CO)c3ccccc3)C[C@H]1[C@H]1O[C@H]12 (some centres not stated),> 57
5,COc1ccc2nccc(C(=O)O)c2c1,> 25.6
6,CN(Cc1ccco1)c1cc(-c2ccccc2C(F)(F)F)ncn1,> 57
7,COc1ccc(-c2nc3cnc(N(C)C)nc3n(Cc3cccs3)c2=O)cc1,> 57
8,Cn1cccc1C(=O)N1CCC2(CC1)CN(c1cccc(-c3ccccc3)c1)C2,> 57
9,O=C(c1ccc([N+](=O)[O-])cc1)[C@@H](Br)[C@@H](Br)c1ccnc2ccccc12,> 57
10,CCCN(C/C=C\I)[C@@H]1CCc2cccc(O)c2C1,> 57
11,O=C(c1ccncc1)N1CCC2(CCCN(C(c3ccccc3)c3ccccc3)C2)CC1,> 57
12,Nc1nc(N)c2[nH]c(CNc3ccc(C(=O)O)cc3)nc2n1,> 57
13,COc1ccccc1CCn1c(=O)c(-c2cn(C)c3ccccc23)nc2cncnc21,> 57
14,Cc1cc(N2CCCCC2)nc2ccc(Cc3ccc4nc(N5CCCCC5)cc(C)c4c3)cc12,> 11.4
15,CC(C)C[C@@H](CC(=O)N[C@@H](CCC(=O)O)CC(=O)O)NC(=O)[C@@H]1CCCC[C@H]1NC(=O)C[C@@H](NC(=O)C[C@H](CO)NC(=O)[C@@H]1CCCC[C@H]1N)C(C)C,> 25.6
16,O=c1c(CCc2ccccc2)nc2cnc(N3CCNCC3)nc2n1Cc1cccs1,> 57
17,CS(=O)(=O)N1CCC2(CCN(c3ccncc3)CC2)CC1,> 57
18,N[C@H](C(=O)O)c1ccc(C(=O)O)c(O)c1,> 57
19,Cc1cc(OCC(=O)O)c(Cl)cc1Cl,> 57
20,CC(C)NC(=O)N1CC[C@@]2(CCCN(C(=O)c3cccc(F)c3)C2)C1,> 57
21,Cn1c(=S)c2[nH]c(SCCCc3ccccc3)nc2n(C)c1=O,> 57

row,Structure (SMILES),Potency [µM]
1,CN1CCC2(CC1)CCN(S(=O)(=O)c1ccccc1)CC2,> 57
2,Cc1cc2c(cc1C)NC1=C(N2)O[C@H](c2c[nH]c3ccc(COc4ccccc4)cc23)C1=O,> 57
3,O=c1c(-c2cc(F)cc(F)c2)nc2cnc(Oc3ccccc3)nc2n1C[C@H]1CCCO1,> 11.4
4,FC(F)(F)c1ccccc1-c1nc(-n2ccnc2)c2ccccc2n1,> 57
5,O=C(O)c1ccc(C(=O)O)c2c(C(=O)O)ccc(C(=O)O)c12,> 57
6,COc1ccccc1CNc1ncnc2ccc(-c3c(C)noc3C)cc12,> 57
7,CC(C)c1ccc2c([Si](C)(C)C)c3c(nc2c1)-c1cccc(=O)n1C3,> 57
8,COc1ccc2[nH]c3cc4c(=O)c5cc(OC)ccc5[nH]c4cc3c(=O)c2c1,> 57
9,Cc1cccc(CNc2ccnc(-c3cccnc3)n2)c1,> 57
10,C[C@@H](C(=O)Nc1ccc2ccccc2c1)[C@@H]1C[C@@]1(C)[C@@H](NC(=O)c1cccnc1)c1ccccc1,> 57
11,CCNc1ncc2ncc(=O)n(Cc3cccc(OC)c3)c2n1,> 57
12,Cc1c(C)c2c(c(C)c1O)CC[C@@](C)(CN1CCN(c3cc(N4CCCC4)nc(N4CCCC4)n3)CC1)O2,> 25.6
13,CN(C)C(=O)c1ccc(-c2cncnc2NC2CCNCC2)cc1,> 57
14,COc1ccc(Br)c2c1C[C@H](C(=O)O)CC2,> 57
15,COC(=O)[C@@H]1[C@H]2C[C@H]3c4[nH]c5cc(OC)ccc5c4CCN3C[C@@H]2C[C@@H](OC(=O)c2cc(OC)c(OC)c(OC)c2)[C@@H]1OC,> 57
16,O=C(c1ccc(F)cc1)C1CCN(CCCCc2ccccc2)CC1,> 57
17,Cc1ccnc(N)c1,> 25.6
18,COc1ccccc1CNc1cc(-c2ccccc2CN(C)C)ncn1,> 57
19,O=C(NCc1ccccc1)[C@H]1C[C@@H]1[C@H](NP(=O)(c1ccccc1)c1ccccc1)c1ccccc1,> 57
